Results reported in PubChem BioAssay AID2284376 (EPA ToxCast).
Activity calls are given as the source filed them. Rule for the calls: active = hit-call score of the fitted dose curve at least 0.9, where 1 is the maximum; inactive = score below 0.9.

Biological target: Peroxisome proliferator-activated receptor gamma (Homo sapiens) (UniProt P37231)
Assay: ERF_TW_NR_COA_hPPARG: Eurofins (ERF) Nuclear Receptor (NR) Functional Coactivator Assay for human Peroxisome Proliferator-activated Receptor gamma (PPARg) Agonism, conducted at Taiwan lab site
Procedure: ERF_TW_NR_COA_hPPARG is a biochemical, single-readout assay that uses extracted gene-proteins in a cell-free assay. Measurements were taken 16 hours after chemical dosing in a 96-well plate. See PPARgamma Human NHR Functional Agonist Coactivator Assay, Panlabs.ERF_TW_NR_COA_hPPARG is an assay component calculated from the ERF_TW_NR_COA_hPPARG assay. It is designed to measure FRET using a type of binding reporter as detected by fluorescence intensity of rosiglitazone with fluorimetry technology.Data from the assay component ERF_TW_NR_COA_hPPARG was analyzed at the assay endpoint, ERF_TW_NR_COA_hPPARG, in the positive analysis fitting direction relative to DMSO as the negative control and baseline of activity. Using a type of binding reporter, gain-of-signal activity can be used to understand changes in binding as they relate to gene PPARG. To generalize the intended target to other relatable targets, this assay endpoint is annotated to the nuclear receptor intended target family, where the subfamily is non-steroidal.
Human recombinant PPARgamma receptors expressed in insect cells are used. […] Determination of the amount of complex formed is read spectrofluorimetrically (excitation: 337 nm, emission: 520/490 nm). Test compound-induced increase fluorescence by 50 percent or more (>/=50%) relative to 1 uM GW1929 response indicates possible PPARgamma receptor agonist activity. […]

Sequence of Peroxisome proliferator-activated receptor gamma (Homo sapiens) (P37231 whole entry, looked up): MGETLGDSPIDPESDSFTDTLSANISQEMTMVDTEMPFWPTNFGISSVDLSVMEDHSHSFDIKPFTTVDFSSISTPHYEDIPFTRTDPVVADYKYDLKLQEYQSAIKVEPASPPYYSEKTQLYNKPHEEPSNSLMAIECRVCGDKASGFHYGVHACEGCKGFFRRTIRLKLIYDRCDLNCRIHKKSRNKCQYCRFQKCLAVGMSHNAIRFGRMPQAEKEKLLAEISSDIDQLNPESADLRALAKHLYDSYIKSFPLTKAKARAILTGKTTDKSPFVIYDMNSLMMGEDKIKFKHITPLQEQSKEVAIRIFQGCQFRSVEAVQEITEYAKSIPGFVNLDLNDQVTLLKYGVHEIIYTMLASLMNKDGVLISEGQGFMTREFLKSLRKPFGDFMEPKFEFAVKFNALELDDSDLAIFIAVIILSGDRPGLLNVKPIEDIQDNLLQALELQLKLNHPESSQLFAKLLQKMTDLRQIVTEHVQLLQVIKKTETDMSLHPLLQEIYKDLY

Question: Which outcome does the source give for `O=S(=O)(O)C(F)(F)C(F)(F)C(F)(F)C(F)(F)C(F)(F)C(F)(F)C(F)(F)C(F)(F)F` here?
Answer: inactive
